Results filed as inconclusive are left out. Activity calls are given as the source filed them. Unless noted, calls follow the shape of the dose curve; as a rule, active = well fitted curve in the direction sought with a large enough effect in the repeat runs; inconclusive = weak or mixed curves; inactive = no such curve, though single readings can be large; an effect the other way counts as inactive or inconclusive.
Experiments:
[1] = qHTS assay for small molecule agonists of the p53 signaling pathway (AID 651631; calls by dose curve; also: nearly all actives have a fitted effect of over 15% in size)
Outline: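 HCT-116 p53RE-bla reporter line, 16 h compound treatment at 37 °C, then fluorescence after 2 h with B/G FRET substrate.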

[2] = qHTS assay for small molecules that induce genotoxicity in human embryonic kidney cells expressing luciferase-tagged ATAD5 (AID 651632); also: nearly all actives have a fitted effect of over 15% in size
Outline: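 Increased luciferase signal from ATAD5-tagged reporter cells indicates DNA-damage-driven ATAD5 induction. HEK293T cells are treated for 16 hr at 37C before detection with Amplite.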

[3] = qHTS assay for small molecule agonists of the p53 signaling pathway - cell viability (AID 651633; calls by dose curve;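 also: p53RE-bla HCT reporter cells with a stable beta-lactamase p53 reporter; series mostly up to about 83 µM; nearly all actives have a fitted effect of over 30% in size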)
Outline: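 Viability counter-read: CellTiter-Glo luminescence (30 min, room temperature) in the same p53RE-bla plates. These plates had been exposed to compounds for 16 h at 37 C.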

[4] = qHTS assay for small molecules that induce genotoxicity in human embryonic kidney cells expressing luciferase-tagged ATAD5 - cell viability (AID 651634; calls by dose curve; also: nearly all actives have a fitted effect of over 25% in size)
Outline: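 Cytotoxicity counterscreen in HEK293T cells bearing an ATAD5-luciferase reporter: live-cell protease activity measured by CellTiter-Fluor fluorescence after 15.5 hr compound exposure.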

[5] = qHTS assay to test for compound auto fluorescence at 590 nm (red) in HepG2 cells (AID 720674)
Outline: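 1 hr compound incubation on HepG2 cells, 37 C, 5% CO2; plate read ex 540 nm / em 590 nm; intensities reported as Rose Bengal sodium equivalents.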

[6] = qHTS assay to test for compound auto fluorescence at 535 nm (green) in HepG2 cells (AID 720675)
[7] = qHTS assay to test for compound auto fluorescence at 460 nm (blue) in HEK293 cells (AID 720678)
Outline: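 Triamterene serves as the blue fluorophore standard. Compound signal at 405/460 nm is read in HEK293 wells (2,000 cells, 10% dialyzed FBS) after overnight treatment at 37C.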

[8] = qHTS assay to test for compound auto fluorescence at 590 nm (red) in HEK293 cells (AID 720679)
Outline: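 We plated HEK293 cells in 10% dialyzed FBS medium, let them adhere for 4-5 hr, then added 23 nL compound. Overnight at 37C and 5% CO2 preceded fluorescence measurement at 540/590nm.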

[9] = qHTS assay for small molecule disruptors of the mitochondrial membrane potential (AID 720635)
Outline: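 Mitochondrial membrane potential tracked with Mito-MPS dye, red aggregates (ex 540/em 590 nm) against green monomers (ex 490/em 535 nm). Compound treatment 1 hr at 37C, dye 30 min in HepG2.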

[10] = qHTS assay for small molecule disruptors of the mitochondrial membrane potential - cell viability (AID 720634; calls by dose curve;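 also: human HepG2 liver cancer cells; series mostly up to about 83 µM; nearly all actives have a fitted effect of over 20% in size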)
Outline: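 After overnight attachment at 37 C, HepG2 cells received compound or DMSO vehicle for 1 hr. Viability is then taken from ATP-driven luminescence following a 30 min room-temperature CellTiter-Glo step.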
% is scaled to controls: 0 for no effect and ±100 for the full control effect.

OCCCCCO
inactive: Potency [1] | Potency [2] | Potency [3] | Potency [4] | outcome [5] | outcome [6] | outcome [7] | outcome [8]

COC(=O)Nc1ccc(Cl)c(Cl)c1
inactive: Potency [1] | Potency [2] | Potency [3] | Potency [4] | outcome [6] | outcome [7] | outcome [8]

CC(=O)c1cnccn1
inactive: Potency [1] | Potency [2] | Potency [3] | Potency [4] | Potency [9] | outcome [5] | outcome [6] | outcome [7] | outcome [8]

CCCc1nn(C)c2c(=O)[nH]c(-c3cc(S(=O)(=O)N4CCN(C)CC4)ccc3OCC)nc12
inactive: Potency [1] | Potency [2] | Potency [3] | Potency [4] | outcome [5] | outcome [6] | outcome [7] | outcome [8]

CCNS(=O)(=O)c1ccc(C)cc1
inactive: Potency [1] | Potency [2] | Potency [3] | Potency [4] | Potency [9] | outcome [5] | outcome [6] | outcome [7] | outcome [8]

CO[C@@]1(NC(=O)CSC[C@@H](N)C(=O)O)C(=O)N2C(C(=O)O)=C(CSc3nnnn3C)CS[C@@H]21
inactive: Potency [1] | Potency [2] | Potency [3] | Potency [4] | Potency [9] | outcome [5] | outcome [6] | outcome [7] | outcome [8]

CC(C)NNC(=O)c1ccncc1
inactive: Potency [1] | Potency [2] | Potency [3] | Potency [4] | outcome [5] | outcome [6] | outcome [7] | outcome [8]

Cc1cccc(C)c1NC(=O)CC12CCCN1CCC2
inactive: Potency [1] | Potency [2] | Potency [3] | Potency [4] | Potency [9] | outcome [5] | outcome [6] | outcome [7] | outcome [8]

O=C(CO)[C@@H](O)[C@H](O)[C@H](O)CO
inactive: Potency [1] | Potency [2] | Potency [4] | outcome [10] | Potency [9] | outcome [5] | outcome [6] | outcome [7] | outcome [8]

CCN(CC#N)c1cccc(C)c1
inactive: Potency [1] | Potency [2] | Potency [3] | outcome [10] | outcome [5] | outcome [6] | outcome [7] | outcome [8]

O=C(CO)[C@@H](O)[C@H](O)[C@@H](O)CO
inactive: Potency [1] | Potency [2] | Potency [3] | Potency [4] | Potency [9] | outcome [5] | outcome [6] | outcome [7] | outcome [8]

C=C(C)C(=O)OCCOCCOCCOCCOC(=O)C(=C)C
inactive: Potency [1] | Potency [2] | Potency [3] | Potency [4] | outcome [5] | outcome [6] | outcome [7] | outcome [8]

C[C@@H]1C[C@H]2[C@@H]3C[C@H](F)C4=CC(=O)C(Cl)=C[C@]4(C)[C@@]3(F)[C@@H](O)C[C@]2(C)[C@@]1(O)C(=O)CO
inactive: Potency [1] | Potency [2] | Potency [3] | Potency [4] | outcome [5] | outcome [6] | outcome [7] | outcome [8]

C=CCCCCCCCCC(=O)OCC
inactive: Potency [1] | Potency [2] | Potency [3] | Potency [4] | outcome [5] | outcome [6] | outcome [7] | outcome [8]

c1ccc2sc(SN3CCOCC3)nc2c1
inactive: Potency [1] | Potency [2] | Potency [3] | Potency [4] | outcome [5] | outcome [6] | outcome [7] | outcome [8]

CC(C)CCCO
inactive: Potency [1] | Potency [2] | Potency [3] | Potency [4] | outcome [5] | outcome [6] | outcome [7] | outcome [8]

C[N+]1(C)[C@@H]2CC(OC(=O)[C@H](CO)c3ccccc3)C[C@H]1[C@@H]1O[C@@H]12 (some centres not stated)
inactive: Potency [1] | Potency [2] | Potency [3] | Potency [4] | outcome [5] | outcome [6] | outcome [7] | outcome [8]

CC(=O)c1ccc2ccccc2c1
inactive: Potency [1] | Potency [2] | Potency [3] | Potency [4] | outcome [5] | outcome [6] | outcome [7] | outcome [8]

CN(C)C(=O)Oc1ccc[n+](C)c1
inactive: Potency [1] | Potency [2] | Potency [3] | Potency [4] | Potency [9] | outcome [5] | outcome [6] | outcome [7] | outcome [8]

CCCCN1C=CN(C)C1
inactive: Potency [1] | Potency [2] | Potency [4] | fluorescence, % of fluorescein control [6] -0.0563% [at 18.6 µM] | fluorescence, % of triamterene [7] 0.173% [at 18.6 µM] | fluorescence, % of fluorescent control [8] -0.0345% [at 18.6 µM]

C[C@@H]1CCC[C@H](C)N1
inactive: Potency [1] | Potency [2] | Potency [4] | outcome [10] | Potency [9] | fluorescence, relative to Rose Bengal [5] 0.289% [at 18.6 µM] | fluorescence, % of fluorescein control [6] 0.0643% [at 18.6 µM] | fluorescence, % of triamterene [7] 0.0181% [at 18.6 µM] | fluorescence, % of fluorescent control [8] 0.0043% [at 18.6 µM]

CCCO[Si](OCCC)(OCCC)OCCC
inactive: Potency [1] | Potency [2] | Potency [4] | outcome [6] | outcome [7] | outcome [8]

CCCCS(=O)(=O)N[C@@H](Cc1ccc(OCCCCC2CCNCC2)cc1)C(=O)O
inactive: Potency [1] | Potency [2] | Potency [9] | outcome [5] | outcome [6] | outcome [7] | outcome [8]

Cc1ccnc(NS(=O)(=O)c2ccc(N)cc2)n1
inactive: Potency [1] | Potency [2] | Potency [4] | fluorescence, % of fluorescein control [6] 0.0423% [at 18.6 µM] | fluorescence, % of triamterene [7] 0.0233% [at 18.6 µM] | fluorescence, % of fluorescent control [8] 0.0091% [at 18.6 µM]

NC(=O)Cc1cccc2ccccc12
inactive: Potency [1] | Potency [3] | Potency [4] | outcome [6] | outcome [7] | outcome [8]

CN1CCN(c2cc3c(nn2)Oc2ccccc2N3C)CC1
inactive: Potency [1] | Potency [3] | Potency [4] | Potency [9] | outcome [5] | outcome [6] | outcome [7] | outcome [8]

C[C@H]1C[C@H]2[C@@H]3CCC4=CC(=O)C=C[C@]4(C)[C@H]3C(=O)C[C@]2(C)[C@@]1(O)C(=O)CO
inactive: Potency [1] | Potency [2] | Potency [4] | outcome [10] | Potency [9] | outcome [5] | outcome [6] | outcome [7] | outcome [8]

CC(C)C[C@@H](N)C(=O)O
inactive: Potency [1] | Potency [2] | Potency [4] | outcome [5] | outcome [6] | outcome [7] | outcome [8]

CCOc1ccccc1OCC
inactive: Potency [1] | Potency [2] | Potency [4] | outcome [10] | outcome [5] | outcome [6] | outcome [7] | outcome [8]

CN1[C@@H]2CC[C@H]1CC(OC(=O)C(O)c1ccccc1)C2 (some centres not stated)
inactive: Potency [1] | Potency [2] | Potency [4] | outcome [10] | outcome [6] | outcome [7] | outcome [8]

O=S(=O)(O)c1cccc2ccccc12
inactive: Potency [1] | Potency [2] | Potency [4] | outcome [10] | Potency [9] | outcome [6] | outcome [7] | outcome [8]

CCOC(=O)COc1cc(-n2ncc(C(F)(F)F)c(C)c2=O)c(F)cc1Cl
inactive: Potency [1] | Potency [2] | Potency [4] | outcome [5] | outcome [6] | outcome [7] | outcome [8]

From PubChem BioAssay (Tox21)
